Measurements: PubChem BioAssay (EPA / NIEHS)
Values joined by “and” are separate entries in the source; they are usually repeats but may differ in a detail not shown here. Equal entries are not always repeated. Inconclusive results are not listed. More than one record can exist for a structure, and the calls need not agree. Active and inactive are the calls of the source. Rule for the calls: active = hit-call score of the fitted dose curve at least 0.9, where 1 is the maximum; inconclusive = response in the unintended direction; inactive = score below 0.9.

The molecules below were run against human Constitutive Androstane Receptor (CAR), NR1I3 (gene 9970) (UniProt Q14994) (assay: NVS_NR_hCAR_Antagonist: NovaScreen (NVS) Nuclear Receptor Binding Assay for human Constitutive Androstane Receptor Antagonism (CAR) (AID 2283344)).
Sequence of human Constitutive Androstane Receptor (CAR), NR1I3 (gene 9970) (Q14994 whole entry, looked up): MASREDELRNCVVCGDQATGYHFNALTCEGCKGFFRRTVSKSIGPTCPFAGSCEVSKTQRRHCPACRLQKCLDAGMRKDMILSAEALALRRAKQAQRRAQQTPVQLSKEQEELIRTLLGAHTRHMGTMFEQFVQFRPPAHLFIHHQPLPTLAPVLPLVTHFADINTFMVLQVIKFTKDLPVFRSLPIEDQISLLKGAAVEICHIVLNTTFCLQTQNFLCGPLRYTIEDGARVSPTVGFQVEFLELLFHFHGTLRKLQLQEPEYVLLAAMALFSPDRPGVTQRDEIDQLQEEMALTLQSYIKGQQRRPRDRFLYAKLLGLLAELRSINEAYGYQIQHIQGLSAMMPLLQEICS
How it was run: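 Single 25 uM duplicate primary screen, with concentration-series follow-up on actives. Cell-free binding format run in antagonist mode, TR-FRET signal taken 1 h post-dose; activity is signal loss relative to DMSO.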
For `C=CCOC(Cn1ccnc1)c1ccc(Cl)cc1Cl` (centres undefined), the AC50 was 9.8 µM (active).
For `CCCCC(CC)CN1C(=O)C2C3C=CC(C3)C2C1=O` (centres undefined), the AC50 was 12.3 µM (active).
`N[C@@H](Cc1cc(I)c(Oc2ccc(O)c(I)c2)c(I)c1)C(=O)O` was tested, and the AC50 was 20 µM (active).
For `CCCN(CCC)C(=O)SCC`, the outcome was “inactive”.
`CC1(C)C(C=C(Cl)Cl)C1C(=O)OCc1cccc(Oc2ccccc2)c1` (centres undefined) was tested, and the outcome was “inactive”.
For `CCCCOCCOCCOCc1cc2c(cc1CCC)OCO2`, the outcome was “inactive”.
For `CCCCC(CC)COC(=O)c1ccccc1C(=O)O` (centres undefined), the outcome was “inactive”.
With `CC(C)(c1ccc(O)cc1)c1ccc(O)cc1` the AC50 was 90.5 nM (active) and 367 nM (active).

What follows are molecules tested against bovine Estrogen Receptor (ER), ESR1 (gene 407238) (UniProt P49884) (assay: NVS_NR_bER: NovaScreen (NVS) Nuclear Receptor Binding Assay for bovine Estrogen Receptor (ER) (AID 2283345);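 note: actives lower the bound radioligand count which means they displace the ER ligand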).
Sequence of bovine Estrogen Receptor (ER), ESR1 (gene 407238) (P49884 whole entry, looked up): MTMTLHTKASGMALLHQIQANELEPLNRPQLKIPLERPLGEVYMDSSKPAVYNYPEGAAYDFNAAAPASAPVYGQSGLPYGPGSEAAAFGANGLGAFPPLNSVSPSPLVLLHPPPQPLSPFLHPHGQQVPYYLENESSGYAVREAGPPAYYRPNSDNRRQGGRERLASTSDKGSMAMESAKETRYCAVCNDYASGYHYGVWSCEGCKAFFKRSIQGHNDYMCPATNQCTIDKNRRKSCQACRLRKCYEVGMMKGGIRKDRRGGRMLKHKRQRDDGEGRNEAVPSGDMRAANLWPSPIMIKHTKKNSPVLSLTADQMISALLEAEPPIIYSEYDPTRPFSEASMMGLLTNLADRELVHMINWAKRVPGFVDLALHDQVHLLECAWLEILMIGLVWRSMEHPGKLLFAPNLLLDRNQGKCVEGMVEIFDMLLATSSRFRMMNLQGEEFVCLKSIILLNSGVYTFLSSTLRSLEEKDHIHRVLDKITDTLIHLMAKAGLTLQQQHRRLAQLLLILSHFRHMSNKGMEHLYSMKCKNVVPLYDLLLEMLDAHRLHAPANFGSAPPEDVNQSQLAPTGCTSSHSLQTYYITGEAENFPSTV
How it was run: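 Displacement of a radioligand from estrogen receptor in bovine uterine membrane preparations; scintillation signal taken at 18 hours, DMSO as baseline. Single-concentration duplicates (25 uM) preceded concentration-response follow-up of actives.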
`CCCCC(CC)CN1C(=O)C2C3C=CC(C3)C2C1=O` (centres undefined) was tested, and the outcome was “inactive”.
With `O=C(c1ccccc1)C1CCCCC1` the outcome was “inactive”.
In the case of `C[C@]12CC[C@@H]3c4ccc(O)cc4C[C@@H](CCCCCCCCCS(=O)CCCC(F)(F)C(F)(F)F)[C@H]3[C@@H]1CC[C@@H]2O` (some centres undefined), the outcome is reported as “inactive”.
For `CCOC(=O)C(C)Oc1ccc(Oc2cnc3cc(Cl)ccc3n2)cc1` (centres undefined), the outcome was “inactive”.
`N[C@@H](Cc1cc(I)c(Oc2ccc(O)c(I)c2)c(I)c1)C(=O)O` was tested, and the outcome was “inactive”.
In the case of `CC1(C)C(C=C(Cl)Cl)C1C(=O)OCc1cccc(Oc2ccccc2)c1` (centres undefined), the outcome is reported as “inactive”.
With `CCOC(=O)COc1cc(-n2ncc(C(F)(F)F)c(C)c2=O)c(F)cc1Cl` the outcome was “inactive”.
`Cc1nn(C)c(Oc2ccccc2)c1C=NOCc1ccc(C(=O)OC(C)(C)C)cc1` was tested, and the outcome was “inactive”.
For `CC(=O)S[C@@H]1CC2=CC(=O)CC[C@]2(C)[C@H]2CC[C@@]3(C)[C@@H](CC[C@@]34CCC(=O)O4)[C@H]12`, the outcome was “inactive”.
In the case of `CC(C)(c1ccc(O)cc1)c1ccc(O)cc1`, the outcome is reported as “inactive”.

What follows are molecules tested against Estrogen receptor (Homo sapiens) (UniProt P03372) (assay: NVS_NR_hER: NovaScreen (NVS) Nuclear Receptor Binding Assay for human Estrogen Receptor (ER) (AID 2283348)).
Sequence of Estrogen receptor (Homo sapiens) (P03372 whole entry, looked up): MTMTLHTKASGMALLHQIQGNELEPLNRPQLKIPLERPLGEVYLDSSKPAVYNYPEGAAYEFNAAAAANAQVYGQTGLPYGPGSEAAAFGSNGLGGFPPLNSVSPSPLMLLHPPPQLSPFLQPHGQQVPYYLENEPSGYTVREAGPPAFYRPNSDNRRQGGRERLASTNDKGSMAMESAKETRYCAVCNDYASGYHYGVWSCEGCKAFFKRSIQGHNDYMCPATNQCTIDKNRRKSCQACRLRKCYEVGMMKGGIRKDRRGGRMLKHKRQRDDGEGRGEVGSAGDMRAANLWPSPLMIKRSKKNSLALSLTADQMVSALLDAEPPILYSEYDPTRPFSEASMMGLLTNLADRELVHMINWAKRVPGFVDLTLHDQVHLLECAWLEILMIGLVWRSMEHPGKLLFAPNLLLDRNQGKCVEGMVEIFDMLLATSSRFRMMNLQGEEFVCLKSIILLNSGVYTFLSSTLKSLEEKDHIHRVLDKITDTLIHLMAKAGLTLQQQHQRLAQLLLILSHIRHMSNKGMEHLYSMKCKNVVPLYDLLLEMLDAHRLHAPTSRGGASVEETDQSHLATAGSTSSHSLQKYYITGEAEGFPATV
How it was run: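 MCF7-derived receptor extract, radiolabelled ligand, competitive displacement. Read: scintillation counts at 18 h. DMSO = negative control/baseline. Primary 25 uM duplicate; follow-up concentration–response.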
For `O=C(c1ccccc1)C1CCCCC1`, the outcome was “inactive”.
With `CCOC(=O)C(C)Oc1ccc(Oc2cnc3cc(Cl)ccc3n2)cc1` (centres undefined) the outcome was “inactive”.
In the case of `CCCCCOC(=O)COc1cc(N2C(=O)C3=C(CCCC3)C2=O)c(F)cc1Cl`, the outcome is reported as “inactive”.
In the case of `N[C@@H](Cc1cc(I)c(Oc2ccc(O)c(I)c2)c(I)c1)C(=O)O`, the AC50 is reported as 7.8 µM (active) and 8.49 µM (active) and 6.72 µM (active) and the outcome is reported as “inactive”.
With `CC1(C)C(C=C(Cl)Cl)C1C(=O)OCc1cccc(Oc2ccccc2)c1` (centres undefined) the outcome was “inactive”.
With `CCOC(=O)COc1cc(-n2ncc(C(F)(F)F)c(C)c2=O)c(F)cc1Cl` the outcome was “inactive”.
With `Cc1nn(C)c(Oc2ccccc2)c1C=NOCc1ccc(C(=O)OC(C)(C)C)cc1` the outcome was “inactive”.
With `CC(=O)S[C@@H]1CC2=CC(=O)CC[C@]2(C)[C@H]2CC[C@@]3(C)[C@@H](CC[C@@]34CCC(=O)O4)[C@H]12` the outcome was “inactive”.
For `O=C(c1ccc(O)cc1O)c1ccc(O)cc1O`, the AC50 was 59.6 nM (active) [middle of 4 runs].
In the case of `CC(C)(c1ccc(O)cc1)c1ccc(O)cc1`, the outcome is reported as “inactive”.
